Bioassay records deposited in PubChem by National Center for Advancing Translational Sciences (NCATS).
Giardia killer – Giardia lamblia killing; hit rate 0.15% among 340,000; activity change, % at 7.66 µM, hits read low; Giardia lamblia trophozoite viability; in the data active = activity change below about -80%; inconclusive = between about -30% and that limit;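 also: parasites exposed to compound for two days anaerobically before the ATP read; % is scaled to controls: 0 for no effect and ±100 for the full control effect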
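Anaerobic 48 hrs incubation at 37 deg C of 100 trophozoites/well with test compounds; ATPLite 1-Step luminescence, 15-30 min RT, reports cellular ATP as viability.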
Pin1 inh – blocks the human prolyl isomerase Pin1. Q13526. Pin1 FP peptide displacement, HiFluor488, 10 min. Potency, µM (highest dose often 115 µM), for inactives: at the top dose activity, negative = inhibition, usual class: inhibitors. hit rate 0.009% among 390,000. AID 504891; active = well fitted inhibition curve with a large enough effect in the polarisation, with a control signal flat, not every such curve was filed as active; inconclusive = small, poorly fitted or top-dose-only effect, or effect the other way, or a change in a side signal; inactive = no such curve, though single readings can be large or run the other way; the % refers to the polarisation; also: potency is read from the fitted curve at half-maximal effect; % is scaled to controls: 0 for no effect and ±100 for the full control effect
Target sequence (Q13526 whole entry, looked up): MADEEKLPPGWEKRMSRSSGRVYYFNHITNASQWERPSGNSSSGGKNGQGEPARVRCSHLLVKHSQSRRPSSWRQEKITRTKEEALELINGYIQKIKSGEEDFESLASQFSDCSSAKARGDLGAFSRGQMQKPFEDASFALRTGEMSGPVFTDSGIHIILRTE
PI4K2A inh – blocks human PI4K2A kinase activity; purified PI4K2A, ADP-Glo luminescence, 1 h; hits give low values; activity change, negative = inhibition, % at 76.9 µM; hit rate 0.13% among 420,000; Q9BTU6; in the data active = activity change below about -50%; inconclusive = mostly about -30% to -49%;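 also: -100% = wells without enzyme as full effect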
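ADP-Glo luminescence measured ADP generated by PI4K2A enzyme (4 ug/mL before mixing) with 1.2 mM PI substrate (pre-mix) and 300 microM ATP (pre-mix). Tris pH7.5 buffer with MgCl2, Triton X-100; 1 h reaction at ambient temperature.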
Epigenetic derep – epigenetic control regulation, reporter derepression; murine LDR cells, GFP reporter derepression, 30 h; Potency, µM (highest dose often 53.9 µM), for the others: at the highest dose GFP activation, actives largely listed as activators; hit rate 0.2% among 280,000; also: potency is read from the fitted curve at half-maximal effect; % of control where 0% means no effect; nearly all actives have a fitted effect of over 60% in size
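Murine LDR cells bearing a silenced CMV-driven GFP reporter were exposed to compound for 30 h at 37 C. After PBS washes, GFP-positive cells (20-120 um objects) counted by laser-scanning microplate cytometry.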
B2AR arrestin – agonists driving beta-arrestin recruitment to human beta2-adrenergic receptor; P07550; beta-arrestin recruitment to beta2AR, cell-based reporter; Potency, µM (doses to about 46.1 µM), without a hit: at the highest dose activation, hits mostly activators; hit rate 0.02% among 330,000;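 also: potency is read from the fitted curve at half-maximal effect; 0% = DMSO controls and full agonism = EC100 isoproterenol or metaproterenol; nearly all actives have a fitted effect of over 65% in size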
Target sequence (P07550 whole entry, looked up): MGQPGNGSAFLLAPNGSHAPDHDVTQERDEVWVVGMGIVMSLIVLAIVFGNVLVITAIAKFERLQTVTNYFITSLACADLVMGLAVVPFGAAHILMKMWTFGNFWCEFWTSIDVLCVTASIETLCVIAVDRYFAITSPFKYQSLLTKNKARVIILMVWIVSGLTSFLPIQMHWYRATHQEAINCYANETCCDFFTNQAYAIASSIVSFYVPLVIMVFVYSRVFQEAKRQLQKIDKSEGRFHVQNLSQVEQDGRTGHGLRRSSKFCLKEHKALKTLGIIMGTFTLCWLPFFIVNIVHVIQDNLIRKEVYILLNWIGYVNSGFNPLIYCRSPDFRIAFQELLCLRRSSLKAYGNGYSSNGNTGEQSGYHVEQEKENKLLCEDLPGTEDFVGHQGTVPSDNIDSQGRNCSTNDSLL
p53 reactivator – restores transcriptional activity of mutant p53; H1299 p53-A138V BP100-luciferase reporter, luminescence, 24 h; Potency, µM (highest dose often 92.2 µM), without a hit: at the top dose activity change, positive = activation, actives largely listed as activators; hit rate 0.063% among 320,000; also: potency is read from the fitted curve at half-maximal effect; % of control where 0% means no effect; nearly all actives have a fitted effect of over 45% in size
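H1299 (p53-null), stable ts p53-A138V + BP100-Luc; 1000 cells/well, Opti-MEM/10% FBS; cpd 4 pt, 1:5; 24 h, 37 deg C, 5% CO2; detection reagent 10 min RT; luminescence.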
Numbers without * were called inactive; ? = inconclusive; nt = not tested or not shown. Rows were chosen to be rich in hits. Some 0.44% of all compounds tested hit in one or more screens of this group. Unless noted, calls follow the shape of the dose curve; as a rule, active = well fitted curve in the direction sought with a large enough effect; inconclusive = small, poorly fitted or top-dose-only effect, or another doubt; inactive = no such curve, though single readings can be large; an effect the other way counts as inactive or inconclusive.

SMILES	Giardia killer	Pin1 inh	PI4K2A inh	Epigenetic derep	B2AR arrestin	p53 reactivator
O=C(N/N=C\c1ccc(-c2ccc([N+](=O)[O-])cc2)o1)c1ccc2c(c1)OCO2	19	?	-1	-1%	0%	-24%
O=C(OCCN1C(=O)c2cccc3c(N4CCOCC4)ccc(c23)C1=O)c1cccc(Cl)c1	-2	?	-2	20µM*	0%	1%
Cc1ccc(NC(=O)N2CC=C(c3c[nH]c4ccccc34)CC2)cc1Cl	nt	?	-4	?	nt	nt
CCN1C(=O)/C(=C/C=C2/Sc3ccccc3N2CCO)SC1=S	-13	47%	-7	0%	-1%	3%
CC(=Cc1ccccc1)C=C1SC(=S)N(CCCC(=O)Nc2ccc(C(=O)O)c(O)c2)C1=O	nt	nt	-9	nt	nt	nt
COc1ccc(N=c2oc3c(OC)cccc3cc2C(=O)NCc2ccco2)cc1OC	-2	0%	0	13µM*	0%	14%
Cc1cccn2c(=O)c(/C=C(\C#N)C(N)=O)c(Oc3ccccc3)nc12	7	4%	-1	0%	0%	13%
CCN(CC)CCOC(=O)c1ccc(N/C=C(/C#N)c2nc(-c3cc4ccccc4oc3=O)cs2)cc1	-89*	42%	5	nt	0%	1%
CCN(CC)C(=O)CSc1nc(-c2cccs2)cc(-c2cccs2)c1C#N	-7	15%	3	35µM*	0%	27%
O=C(Nc1c(-c2ccc3c(c2)OCO3)[nH][nH]c1=O)c1ccccc1	nt	nt	-60*	nt	nt	nt
CCCN1C(=O)/C(=C/c2c(N3CCNC(=O)C3CC(=O)OC)nc3c(C)cccn3c2=O)SC1=S (stereo not drawn)	nt	nt	nt	14µM*	0%	2%
CCC(=O)Nc1ccc(OCc2cc(C3Nc4ccccc4C(=O)N3Cc3ccccc3)ccc2OC)cc1 (stereo not drawn)	nt	22%	nt	nt	nt	nt
Cc1ccnn1CC(=O)N/N=C/c1cccs1	3	-1%	1	-2%	0%	-5%
CCc1ccc(C2=NN(S(C)(=O)=O)C(c3cccs3)C2)cc1 (stereo not drawn)	-3	34%	0	18µM*	0%	?
CCC(NC(=O)NCc1ccccc1)(C(F)(F)F)C(F)(F)F	-19	11%	2	-1%	0%	5%
COc1ccc(CNC(=O)CSc2ncc3c(n2)-c2ccc(Cl)cc2N(Cc2ccccc2)S3(=O)=O)cc1	nt	11%	-7	16µM*	nt	nt
COc1ccc2c(=O)n3nc(Nc4ccc5c(c4)CCC5)sc3nc2c1	nt	-4%	nt	nt	nt	nt
COc1ccc2nc(/N=C\N(C)C)sc2c1	5	-6%	1	-1%	-1%	?
O=C(NCCc1ccccc1)C1CCN(c2nc(-c3ccc(Br)cc3)cs2)CC1	nt	16%	nt	nt	nt	nt
CCCN1C=CC(=C2C(=O)c3ccccc3C2=O)C=C1	-97*	?	-54*	0%	0%	-16%
CN(C)[C@@H]1C(=O)C(C(N)=O)=C(O)[C@@]2(O)C(=O)C3=C(O)c4c(O)cccc4C[C@H]3C[C@@H]12	nt	nt	-3	nt	nt	nt
Oc1ccc(-c2ccccc2F)c2cccnc12	nt	-9%	-7	nt	nt	nt
CC(=O)Nc1cccc(OC2=NS(=O)(=O)c3ccccc32)c1	nt	-2%	nt	nt	nt	nt
c1ccc(-c2nc(NC3CCCC3)c3ccccc3n2)cc1	-22	-1%	-3	nt	0%	-5%
Cc1nc2cc(-c3ccccc3)sc2c(=O)n1N	?	5%	-80*	1%	0%	17%
SMILES	Giardia killer	Pin1 inh	PI4K2A inh	Epigenetic derep	B2AR arrestin	p53 reactivator
O=C(/C=C/c1ccccc1[N+](=O)[O-])N1CCCCC1	-6	-19%	1	1%	0%	24%
C(=C\c1nc2ccccc2[nH]1)/c1ccccc1	?	0%	-55*	3%	0%	-3%
CCC(/C=C1\Sc2ccc(OC)cc2N1CC)=C\c1sc2ccc(OC)cc2[n+]1CCCS(=O)(=O)[O-]	-15	17%	-16	-2%	0%	-1%
Fc1cccc(Cl)c1/C=C/c1cnc2ccccc2n1	-3	0%	-10	nt	0%	2%
Nc1ncnc2c1ncn2C1CCCO1 (stereo not drawn)	?	-2%	-27	-2%	0%	-1%
O=C(c1ccc2c3n(nc2c1)-c1ccccc1CO3)N1CCCCC1	?	-7%	?	5%	-1%	-11%
O=[N+]([O-])C(/C=C(/Cl)[N+](=O)[O-])=C(N1CCCCC1)N1CCCCC1	-94*	41%	1	2%	-1%	5%
O=c1c2cccc3c(N4CCOCC4)ccc(c32)c2nc3ccccc3n12	nt	nt	nt	13µM*	0%	23%
CC(C)(C)c1ccc2c(c1)OC(C(=O)N/N=C\c1ccncc1)CO2 (stereo not drawn)	10	-1%	-9	-1%	0%	-10%
OC1(c2ccc(Cl)cc2)CCNCC1	nt	nt	0	nt	nt	nt
NC(=O)N[C@@H](CCC(=O)O)C(=O)O	nt	nt	-1	nt	nt	nt
O=C(CC1Oc2ccccc2NC1=O)NCc1ccccc1 (stereo not drawn)	-1	-2%	0	2%	0%	-2%
CCS(=O)(=O)CCn1c([N+](=O)[O-])cnc1C	-86*	2%	2	-1%	1%	2%
O=[N+]([O-])c1cccn2cc(-c3ccc(Br)cc3)nc12	-99*	?	-1	-2%	-1%	?
Cc1ccc(Nc2ncnc3ccccc23)cc1	-21	0%	3	0%	0%	13%
Cc1cnc(NS(=O)(=O)c2ccc(N)cc2)nc1	nt	nt	-1	nt	nt	nt
Cc1ccccc1/C=C1\CCCc2ccccc2C1=O	7	0%	-26	-1%	0%	?
CCCN1C(=O)c2ccc(C(=O)Nc3cc(C)ccc3O)cc2C1=O	-6	7%	-56*	nt	0%	nt
C/C(=C(/OCCOc1ccc(Cl)cc1)c1ccc(Cl)cc1Cl)n1ccnc1	nt	nt	3	nt	nt	nt
COc1ccc2c3n([n+]([O-])c2c1)CCN=C3c1cc(Cl)c(N)c(Cl)c1	-93*	6%	-2	nt	6%	0%
CCOC(=O)c1ccc(NC(=S)NNC(C)(C)C)cc1	31	1%	-1	?	22µM*	20%
O=C1C=C(NCc2ccccc2)c2ccccc2C1=O	-22	?	-64*	-1%	0%	-12%
O=[N+]([O-])c1ccc(/C=C/C2=NN(c3ccccc3)C(c3ccco3)C2)cc1 (stereo not drawn)	-10	?	11	0.79µM*	-3%	15%
Cc1ccc(C)n1-c1ccc(C(=O)NCc2ccncc2)cc1	10	-5%	-6	-1%	0%	21%
O=C(Nc1ccccc1N1CCN(C(=O)c2ccccc2)CC1)c1ccc([N+](=O)[O-])o1	-86*	0%	-4	nt	0%	-14%
SMILES	Giardia killer	Pin1 inh	PI4K2A inh	Epigenetic derep	B2AR arrestin	p53 reactivator
Cc1ncc([N+](=O)[O-])n1CCOC(=O)NC(NCc1ccccc1Cl)C(Cl)(Cl)Cl (stereo not drawn)	-119*	-6%	-3	0%	0%	-4%
O=C(NCCCNc1ccc(C(F)(F)F)cc1[N+](=O)[O-])c1ccc(F)cc1	-23	54%	3	18µM*	0%	-9%
O=C(O)Cc1ccc2c(c1)C(=O)c1ccccc1CO2	nt	nt	-5	nt	nt	nt
COC(=O)C[C@H]1c2cc(F)ccc2S(=O)(=O)N1c1ccccc1	-9	6%	-1	nt	nt	nt
Cc1cccc(-n2nc([N+](=O)[O-])c(=NC3CCN(Cc4ccccc4)CC3)n2O)c1	-84*	-1%	2	2%	0%	14µM*
CCCC(=O)OCOC(=O)C1=C(C)NC(C)=C(C(=O)OC)C1c1cccc(Cl)c1Cl (stereo not drawn)	nt	nt	-1	nt	nt	nt
Cc1ccccc1N1CCN(CCc2nnc3n2CCCC3)CC1	nt	nt	-1	nt	nt	nt
